High-throughput results (PubChem BioAssay)
HEK293 cAMP cs = counter-screen for TSHR agonists: cAMP increase in parental HEK293 | Potency, µM (titrated, usually from 57.1 µM), for inactives: at the top dose activation, actives largely listed as activators | 2.5% of 73,000 active | parental HEK293 CNG cAMP sensor, membrane potential fluorescence; also: potency is read from the fitted curve at half-maximal effect; % of control where 0% means no effect; nearly all actives have a fitted effect of over 55% in size
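Parental HEK 293 cells stably expressing a modified CNG channel (no TSHR) report cAMP rise as membrane depolarization. Membrane potential dye with 100 uM RO 20-1724 was loaded for 60 min at room temperature, then compound added for 30 min; fluorescence read at 590 nm.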
ALOX15B inhib = inhibitors of human 15-lipoxygenase 2 (ALOX15B); O15296; purified 15hLO-2, xylenol orange hydroperoxide absorbance; Potency, µM (series often up to 57.1 µM), for the others: at the highest dose activity change, negative = inhibition, actives largely listed as inhibitors; 0.56% of 110,000 active; AID 881; also: potency is read from the fitted curve at half-maximal effect; % is scaled to controls: 0 for no effect and ±100 for the full control effect; nearly all actives have a fitted effect of over 60% in size
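Enzyme 50 nM, AA 45 uM, 25 mM Hepes pH 7.5 + 0.01% Triton X-100; cpd preinc 15 min RT, rxn 90 min RT; stop/detect with 200 uM XO + 300 uM Fe(II) in 50 mM H2SO4, 30 min; A573/A405.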
Caspase-1 inhib = caspase-1 (human) inhibition, allosteric or competitive. P29466. Caspase-1 enzyme, Ac-WEHD-AFC fluorogenic rate. Potency, µM (doses to about 57.5 µM), for the others: at the top dose activity change, negative = inhibition, most hits filed as inhibitors. 0.03% of 75,000 active. AID 900;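 also: potency is read from the fitted curve at half-maximal effect; plate controls were vehicle for no effect and no substrate for full effect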
Target sequence (P29466 120-297 limits assumed): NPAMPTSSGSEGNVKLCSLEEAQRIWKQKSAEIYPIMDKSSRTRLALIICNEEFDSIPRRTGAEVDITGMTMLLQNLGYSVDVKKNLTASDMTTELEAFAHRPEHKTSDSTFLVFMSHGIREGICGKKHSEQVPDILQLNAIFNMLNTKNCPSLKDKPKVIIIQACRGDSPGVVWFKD
Target sequence (P29466 317-404 limits assumed): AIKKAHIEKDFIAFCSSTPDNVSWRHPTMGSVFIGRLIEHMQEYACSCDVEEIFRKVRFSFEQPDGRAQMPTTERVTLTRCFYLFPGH
15-hLO inh = 15-hLO (ALOX15) enzyme inhibition | AID 887 | 1.4% of 74,000 active | purified 15hLO-1, xylenol orange hydroperoxide absorbance | Potency, µM (titrated, usually from 57.1 µM), for the others: at the top dose activity change, negative = inhibition, most hits filed as inhibitors; also: potency is read from the fitted curve at half-maximal effect; % is scaled to controls: 0 for no effect and ±100 for the full control effect; nearly all actives have a fitted effect of over 55% in size
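Compounds were preincubated 15 min at room temperature with 40 nM purified human enzyme (25 mM Hepes pH 7.5, 0.01% Triton X-100); 50 uM arachidonic acid reacted 6 min. Fe-xylenol orange detection, 30 min, absorbance ratio 573/405 nm.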
TSHR ag = activates the human thyroid stimulating hormone receptor; HEK293-CNG-TSHR cells (CNG channel as cAMP sensor), membrane potential dye, cAMP; 0.48% of 73,000 active; P16473; AID 926; Potency, µM (highest dose often 57.1 µM), for inactives: at the highest dose activation, actives largely listed as activators; active = well fitted activation curve with a large enough effect in the main read-out, with a control signal flat, not every such curve was filed as active; inconclusive = small, poorly fitted or top-dose-only effect, or a change in a side signal; inactive = no such curve, though single readings can be large or run the other way; % of control where 0% means no effect;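 also: the control signal comes from parental cells without the receptor; potency is read from the fitted curve at half-maximal effect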
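HEK 293 cells stably expressing TSHR and a cAMP-gated CNG channel; parental CNG-only cells as counterscreen. Cells preloaded 60 min with membrane potential dye plus 100 uM RO 20-1724, then compound 30 min; fluorescence read at 590 nm.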
Caspase-7 inhib = caspase-7 (human) inhibition, allosteric or competitive; 0.02% of 75,000 active; Potency, µM (highest dose often 57.5 µM), without a hit: at the top dose activity change, negative = inhibition, most hits filed as inhibitors; P55210; recombinant caspase-7, Ac-DEVD-AFC fluorescence rate; AID 889; active = well fitted inhibition curve with a large enough effect in the main read-out, with a control signal flat, not every such curve was filed as active; inconclusive = small, poorly fitted or top-dose-only effect, or a change in a side signal; also: potency is read from the fitted curve at half-maximal effect; % of control where 0% means no effect
Target sequence (P55210 24-198 limits assumed): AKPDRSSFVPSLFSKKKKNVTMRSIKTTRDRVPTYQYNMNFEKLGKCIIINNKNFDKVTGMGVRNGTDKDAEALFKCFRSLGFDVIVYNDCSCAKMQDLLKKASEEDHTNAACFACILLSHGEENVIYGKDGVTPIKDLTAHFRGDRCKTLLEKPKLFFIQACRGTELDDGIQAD
Target sequence (P55210 207-303 limits assumed): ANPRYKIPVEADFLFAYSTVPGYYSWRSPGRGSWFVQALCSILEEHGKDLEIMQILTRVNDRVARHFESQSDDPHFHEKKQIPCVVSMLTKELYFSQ
parental cAMP = TSHR-independent cAMP elevation, counter-screen; shares compounds with TSHR ag; parental HEK293 CNG biosensor, cAMP membrane potential fluorescence; activity change, negative = inhibition, % at 32.9 µM; 150 tested, under 10 active; AID 953
* = called active by the depositor; ? = inconclusive; / = no result shown; [ ] = dose if it differs, or a comment. The list is not random: actives were taken first. Their share in the collection is about 3%. Unless noted, calls follow the shape of the dose curve; as a rule, active = well fitted curve in the direction sought with a large enough effect; inconclusive = small, poorly fitted or top-dose-only effect, or another doubt; inactive = no such curve, though single readings can be large; an effect the other way counts as inactive or inconclusive.

SMILES	HEK293 cAMP cs	ALOX15B inhib	Caspase-1 inhib	15-hLO inh	TSHR ag	Caspase-7 inhib	parental cAMP
CCOc1ccc(NC(=O)C(C)SC(N)=O)cc1 (stereo not drawn)	-17%	?	1%	-6%	-32%	2%	-37[25.6 µM]
Cc1ccc(CNC(=O)C2(CC(C)C)C=CCN2C(=O)c2ccccc2)o1 (stereo not drawn)	?	-20%	-3%	0%	?	-3%	/
CCN(CC)CCNC(=O)c1ccc(Cc2nc3ccccc3[nH]2)cc1	-18%	/	-4%	2%	16%	2%	/
CC1=CC(C#N)(C#N)C(C#N)(C#N)C(c2ccccc2)N1 (stereo not drawn)	8%	-3%	/	-8%	0%	?	/
COc1ccc(-c2nc(Cc3ccc(Cl)cc3)no2)cc1OC	/	19%	/	/	/	/	/
CCOc1ccc(N(C(C)C(=O)Nc2ccc(OC)cc2)S(C)(=O)=O)cc1 (stereo not drawn)	-3%[11.4 µM]	-21%	-2%	-3%[11.4 µM]	4%[11.4 µM]	1%	-4[25.6 µM]
Cn1cc(S(=O)(=O)Nc2cccc(F)c2)c(=O)n(C)c1=O	/	2%	/	/	/	/	/
Cc1ccc(-n2nnc3c(=O)n(Cc4cccc(C)c4)cnc32)cc1	12%	-6%	-3%	-14%	/	2%	/
COc1ccc(S(=O)(=O)N(C)CC(=O)N2CCCCCC2)cc1OC	6%	0%	0%	7%	1%	-2%	-44[25.6 µM]
COc1cc(NC(=O)c2cc(-n3cnnc3)ccc2Cl)cc(OC)c1	6%	0%	-1%	-9%	/	-3%	-1[25.6 µM]
CCNc1ncc2nc(C)c(=O)n(Cc3cccc(OC)c3)c2n1	25%	-3%	-14%	8%	3%	-15%	/
O=C1c2ccccc2C(Nc2ccc(S(=O)(=O)N3CCCCCC3)cc2)N1c1ccccn1 (stereo not drawn)	/	3%	/	/	/	/	/
c1cncc(CNc2ncncc2-c2ccc3c(c2)OCO3)c1	?	10%	0%	-24%	?	0%	/
O=C(c1cc(-c2cccs2)on1)N1CCCc2ccccc21	?	-5%	0%	-19%	?	-2%	?
CCOC(=O)C1C(=O)Nc2nc(C)nn2C1c1ccccc1 (stereo not drawn)	-1%	-12%[11.4 µM]	-2%	1%	4µM*	0%	-7
Cc1cnc(CNc2cc(-c3ccc(N(C)C)cc3)ncn2)cn1	3%	8%	-1%	-2%	7%	-6%	/
Nc1nc(-c2ccco2)cs1	-5%	-6%	-5%	2%	0%	-2%	/
Oc1ccccc1-c1cc(C(F)(F)C(F)F)nc(-c2ccccc2)n1	?	-1%	1%	-19%	?	0%	3
Cn1c(=O)n2n(c1=O)[C@H]1[C@H](O)[C@H]3O[C@@H]3/C(=N/OCc3ccccc3)[C@@H]1CC2	0%[11.4 µM]	/	2%[11.5 µM]	0%[11.4 µM]	3%[11.4 µM]	-7%[11.5 µM]	/
CC(=O)c1ccc(OC2C(O)COC2/C=C/c2ccc(Cl)cc2)cc1 (stereo not drawn)	1%[11.4 µM]	/	0%[11.5 µM]	-1%[11.4 µM]	-7%[11.4 µM]	-1%[11.5 µM]	/
COc1cccc(-c2cncnc2N(C)Cc2ccco2)c1	0%	-2%	0%	?	8%	-7%	/
O=C(O)[C@@H]1[C@@H]2C[C@H]([C@@H](Br)[C@H]2N2C(=O)CCC2=O)[C@@H]1C(=O)O	7%[11.4 µM]	1%[11.4 µM]	0%[11.5 µM]	17%[11.4 µM]	-4%[11.4 µM]	-1%[11.5 µM]	/
CC(=O)Nc1ccc(S(=O)(=O)N(C)c2ccccc2)cc1	1%	3%	1%	-23%	0.79µM*	1%	5
O=C1C=C(NCc2ccccc2)C2(CCCCC2)O1	22%[11.4 µM]	8%	-2%	3%[11.4 µM]	/	0%	17[25.6 µM]
Nc1cc(CN2C(=O)c3ccccc3C2=O)cc(Cl)c1O	-2%	?	3%	10µM*	2%	-1%	5[25.6 µM]
SMILES	HEK293 cAMP cs	ALOX15B inhib	Caspase-1 inhib	15-hLO inh	TSHR ag	Caspase-7 inhib	parental cAMP
COC(=O)C1=C(C)NC(C)=C(C(=O)OC)C1c1ccc(OC(=O)c2ccco2)cc1	9%	-3%	-15%	-7%	20µM*	-16%	-9
COc1ccccc1/C=c1\sc2nc(-c3cccs3)nn2c1=O	-1%	/	-1%	-1%	-5%	-2%	/
COC(=O)c1ccc(C(NC(=O)OCc2ccccc2)/C(=C/[C@@H](C)C(=O)NC2CCCCC2)c2cccnc2)cc1 (stereo partly drawn)	?	49%	-1%	-14%	?	-4%	/
CC(C)(C)c1[nH]nc2c1C(c1ccoc1)C(C#N)=C(N)O2 (stereo not drawn)	/	-3%	/	/	/	/	/
COC(=O)C1=C(C)OC(N)=C(C#N)C1c1c(C)nn(-c2ccccc2)c1Cl (stereo not drawn)	15%	-4%	-1%	-15%	6.3µM*	-1%	6
CC1=CCC2C(=O)N(c3ccc(Br)cc3C)C(=O)C2C1 (stereo not drawn)	3%	-1%	0%	-28%	25µM*	0%	-2
Cc1cc(Cl)c(S(=O)(=O)Nc2ccc3c(c2)OCO3)cc1OCC(N)=O	20%	-9%	-4%	-2%	13µM*	-3%	-8
N#Cc1ccc(CN2CCC3(CC2)CCN(C(=O)c2ccncc2)CC3)cc1	11%	2%	-7%	3%	7%	1%	/
CN1C(=O)N(C)C2(c3ccccc3)Nn3c(s/c(=C/c4ccccc4F)c3=O)=NC12c1ccccc1 (stereo not drawn)	/	-5%	/	/	/	/	/
CN(C)c1ncnc2ccc(-c3ccccc3C(F)(F)F)cc12	?	12%	-2%	-5%	?	-4%	/
COCCNC(=O)C(c1ccccc1)N(Cc1cccs1)C(=O)Cn1nnc2ccccc21 (stereo not drawn)	30%	-6%	-3%	?	13µM*	1%	7
COC(=O)C1=C(C)OC(N)=C(C#N)C1C1CCCCC1 (stereo not drawn)	25%	-6%	-1%	-13%	13µM*	1%	16
COc1ccc2c(=O)c3c(=O)n(Cc4ccco4)c(-c4ccco4)nc3oc2c1	/	-17%	/	/	/	/	/
C=C1C(=O)OC2CC1C(OC(C)=O)CC(C)=CCCC(C)=CCC[C@@]2(C)O (stereo partly drawn)	/	7%	0%	-5%	/	-1%	/
COc1ccc(-c2cc(C(F)(F)F)nc(SCCC(=O)N3CCOCC3)n2)cc1	23%	1%	-2%	-5%	20µM*	-1%	13
Cc1cccc(OCC(=O)OCC(=O)c2c(N)n(C)c(=O)n(C)c2=O)c1	0%	-5%	3%	3%	13µM*	0%	4
